The values that follow come from the supplement of paper PMC7156485.

What all share (settings): concentration: 10 µM; 24 h
The subject of assay [1] is HCC1569. Briefly: cell number relative to DMSO (% of DMSO); higher = more cells (less growth inhibition / toxicity). Put shortly:
(§1)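 In 384-well plates holding 800 HCC1569 or TDF cells per well in RPMI with 10% FBS, compounds were tested at 10 µM for 24 h at 37 °C in triplicate. Fixation used 3.7% formaldehyde. Staining used a rabbit anti-H1.0 antibody with an AlexaFluor 647 secondary, plus DAPI. Each value, H1.0 nuclear intensity or cell number, is a median of replicates shown as percent of the plate control, and HCC1569 values were smoothed for positional effects.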

Assay [2] has as its system TDF. Described as above. An outline of the steps: as §1
Assay [3] deals with TDF. Briefly: H1.0 immunofluorescence intensity relative to DMSO (% of DMSO); higher = stronger H1.0 induction, active = 120 or more. An outline of the steps: as §1
For assay [4], the system named is HCC1569. Nature of the assay: H1.0 immunofluorescence intensity relative to DMSO (% of DMSO); higher = stronger H1.0 induction, active = 140 or more. An outline of the steps:
as §1

± gives the standard deviation of the averaged measurements.
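Throughout, for H1.0 immunofluorescence intensity relative to DMSO: TDF is a line of transformed human dermal fibroblasts of mesenchymal origin.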
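Throughout, for cell number relative to DMSO: TDF denotes transformed human dermal fibroblasts of mesenchymal origin.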

With `N#CCCc1ccc2c(c1)-c1[nH]c3ccc([N+](=O)[O-])cc3c1CC(=O)N2` [Alsterpaullone,                   2-Cyanoethyl], the cell number in assay [1] is 63.2; in assay [2], 32.7. Further, the H1.0 immunofluorescence intensity is 112 (inactive) in assay [3] and 113 (inactive) in assay [4].

Regarding `COc1c(N2CCNC(C)C2)c(F)cc2c(=O)c(C(=O)O)cn(C3CC3)c12` (stereo unspecified) [Gatifloxacin], the results for the cell number in assay [1] and in assay [2] were 101 and 107, respectively. Further, the H1.0 immunofluorescence intensity in assay [3] is 94.2 (inactive); in assay [4], 107 (inactive).

Take `CC(C)C(CO)Nc1nc(Nc2cccc(Cl)c2)c2ncn(C(C)C)c2n1` (stereo unspecified): the values for the cell number in assay [1] and in assay [2] were 65.5 and 60.6, respectively. Further, the H1.0 immunofluorescence intensity in assay [3] was 120 (inactive); in assay [4] it was 174 (active).

`CCCCCC=CCC=CCC=CCC=CCCCC(=O)C(F)(F)F`: the results for the cell number in assay [1] and in assay [2] were 104 and 96.7, respectively. Moreover, the H1.0 immunofluorescence intensity in assay [3] was 95.3 (inactive); in assay [4], 95.1 (inactive).

Regarding `CN(C)CCC(c1ccc(Cl)cc1)c1ccccn1.O=C(O)C=CC(=O)O` (racemic), the cell number was 96.1 in assay [1] and 107 in assay [2]. In addition, the H1.0 immunofluorescence intensity is 103 (inactive) in assay [3] and 94.5 (inactive) in assay [4].

Take `CCOC(=O)C1=C(C)NC(C)=C(C(=O)OC)C1c1cccc([N+](=O)[O-])c1` (stereo unspecified) [Nitrendipine]: the cell number in assay [1] worked out at 97.8 ± 5.5; in assay [2], 101 ± 10. For the same compound, the H1.0 immunofluorescence intensity in assay [3] was 101 (inactive); in assay [4] it was 122 (inactive).

In the case of `OCC1OC(n2cnc3c(NC4CCCC4)ncnc32)C(O)C1O` (stereo unspecified) [N6-Cyclopentyladenosine], the cell number came to 99.8 in assay [1] and 104 in assay [2]. Besides, the results for the H1.0 immunofluorescence intensity in assay [3] and in assay [4] were 93.5 (inactive) and 97.7 (inactive), respectively.

Regarding `Cl.FC(F)(F)c1cc(COC2CCCNC2c2ccccc2)cc(C(F)(F)F)c1` [L-733,060 hydrochloride], the cell number in assay [1] was 91.2; in assay [2] it was 91.3. The H1.0 immunofluorescence intensity in assay [3] was 108 (inactive); in assay [4], 118 (inactive).

With `O=[N+]([O-])c1ccc(S(=O)(=O)NCc2ccccc2)c([N+](=O)[O-])c1` [N-Benzyl-2,4-dinitrobenzenesulfonamide], the values for the cell number in assay [1] and in assay [2] were 79 and 58.4, respectively. For the same compound, the values for the H1.0 immunofluorescence intensity in assay [3] and in assay [4] were 117 (inactive) and 123 (inactive), respectively.

Turning to `Nn1nnc2ccccc21` [1-Aminobenzotriazole], the cell number came to 106 in assay [1] and 107 in assay [2]. For the same compound, the H1.0 immunofluorescence intensity in assay [3] was 92.8 (inactive); in assay [4] it was 85.9 (inactive).

Turning to `CN1CCN(c2c(F)cc3c(=O)c(C(=O)O)cn(CCF)c3c2F)CC1` [Fleroxacin], the cell number in assay [1] came to 101; in assay [2] it was 87.2. Besides, the H1.0 immunofluorescence intensity is 102 (inactive) in assay [3] and 112 (inactive) in assay [4].

In the case of `CC(N)(Cc1ccc(O)cc1)C(=O)O` [L-alpha-Methyl-p-tyrosine], the cell number in assay [1] came to 107; in assay [2], 111. For the same compound, the H1.0 immunofluorescence intensity is 92.6 (inactive) in assay [3] and 90.6 (inactive) in assay [4].

As to `CCCCCCCCCCCCCCC[C@@H](O)[C@@H](N)CO` [(2S,3R)-2-amino-1,3-octadecanediol], the figures for the cell number in assay [1] and in assay [2] were 97.2 and 39.4, respectively. Also, the H1.0 immunofluorescence intensity in assay [3] is 120 (active); in assay [4], 96.2 (inactive).

For `Cl.NCCCC(N)(C(=O)O)C(F)F` (racemic) [DL-alpha-Difluoromethylornithine hydrochloride], the cell number in assay [1] came to 98.5; in assay [2], 111. Also, the H1.0 immunofluorescence intensity in assay [3] is 94.3 (inactive); in assay [4], 92.7 (inactive).

`O=C(NCc1ccc2c(c1)OCO2)c1c(Cl)cccc1Cl` [N-(1,3-benzodioxol-5-ylmethyl)-2,6-dichlorobenzamide]: the cell number was 97.3 in assay [1] and 103 in assay [2]. For the same compound, the results for the H1.0 immunofluorescence intensity in assay [3] and in assay [4] were 97 (inactive) and 105 (inactive), respectively.

Consider `CN(C(Cc1ccc(OS(=O)(=O)c2cccc3cnccc23)cc1)C(=O)N1CCN(c2ccccc2)CC1)S(=O)(=O)c1cccc2cnccc12` (stereo unspecified), for which the cell number was 75.2 ± 17 in assay [1] and 95.6 ± 12 in assay [2]. In addition, the H1.0 immunofluorescence intensity is 113 (inactive) in assay [3] and 127 (inactive) in assay [4].

As to `CSc1ccc(/C=C2/C(C)=C(CC(=O)O)c3cc(F)ccc32)cc1`, the values for the cell number in assay [1] and in assay [2] were 103 and 105, respectively. The H1.0 immunofluorescence intensity in assay [3] is 99.8 (inactive); in assay [4], 102 (inactive).

Regarding `O=C(Nc1cccc(C(=O)Nc2ccc(S(=O)(=O)[O-])c3cc(S(=O)(=O)[O-])cc(S(=O)(=O)[O-])c23)c1)Nc1cccc(C(=O)Nc2ccc(S(=O)(=O)[O-])c3cc(S(=O)(=O)[O-])cc(S(=O)(=O)[O-])c23)c1.[Na+].[Na+].[Na+].[Na+].[Na+].[Na+]`, the cell number in assay [1] worked out at 102; in assay [2], 110. Further, the H1.0 immunofluorescence intensity in assay [3] is 93.4 (inactive); in assay [4] it was 96 (inactive).

Turning to `Cl.NC1(C(=O)O)CCCCC1` [1-Amino-1-cyclohexanecarboxylic acid hydrochloride], the cell number in assay [1] stood at 100; in assay [2], 106. In addition, the H1.0 immunofluorescence intensity is 95.3 (inactive) in assay [3] and 86.6 (inactive) in assay [4].

Take `CNCC(O)C(O)C(O)C(O)CO` (stereo unspecified) [Meglumine]: the values for the cell number in assay [1] and in assay [2] were 103 and 120, respectively. For the same compound, the results for the H1.0 immunofluorescence intensity in assay [3] and in assay [4] were 99.3 (inactive) and 92.4 (inactive), respectively.

Regarding `Cc1ccc(Cl)c(Nc2ccccc2C(=O)[O-])c1Cl.[Na+]` [Meclofenamic acid sodium], the cell number in assay [1] and in assay [2] was 106 throughout. Also, the figures for the H1.0 immunofluorescence intensity in assay [3] and in assay [4] were 90.8 (inactive) and 101 (inactive), respectively.

For `CC1CCC2(C(=O)O)CCC3(C)C(=CCC4C5(C)CCC(O)C(C)(C)C5CCC43C)C2C1C` (stereo unspecified) [Ursolic acid], the cell number in assay [1] was 100; in assay [2], 101. Also, the H1.0 immunofluorescence intensity is 97.5 (inactive) in assay [3] and 93.7 (inactive) in assay [4].

`CCNC(=O)C1OC(n2cnc3c(N)nc(NCCc4ccc(CCC(=O)O)cc4)nc32)C(O)C1O.Cl` (stereo unspecified): the cell number was determined as 118 in assay [1] and 96 in assay [2]. For the same compound, the H1.0 immunofluorescence intensity in assay [3] was 103 (inactive); in assay [4], 102 (inactive).

For `CCOC(=O)C1=CC(OC(CC)CC)C(NC(C)=O)C(N)C1` (stereo unspecified) [Oseltamivir], the cell number was 104 in assay [1] and 100 in assay [2]. The H1.0 immunofluorescence intensity in assay [3] was 94 (inactive); in assay [4], 99.4 (inactive).
